# From article PMC7862700, “An all-to-all approach to the identification of sequence-specific readers for epigenetic DNA modifications on cytosine”
# Assays:
# Experiment in all cases: DAPPL (digital affinity profiling via proximity ligation, sequencing); 10 mM Tris-HCl pH 7.5, 50 mM NaCl, 1 mM DTT, 4% glycerol, room temperature, 30 min; GST-TFs on glutathione beads, 16-mer random dsDNA library, 0.1% formaldehyde crosslink after washing; high values mean tight binding
# [1] = molecular target: T1, FLI1 (Homo sapiens, UniProt Q01543 1-452); conditions: protein: recombinant; tags: N-terminal GST; dsDNA, one strand shown
# T1 sequence: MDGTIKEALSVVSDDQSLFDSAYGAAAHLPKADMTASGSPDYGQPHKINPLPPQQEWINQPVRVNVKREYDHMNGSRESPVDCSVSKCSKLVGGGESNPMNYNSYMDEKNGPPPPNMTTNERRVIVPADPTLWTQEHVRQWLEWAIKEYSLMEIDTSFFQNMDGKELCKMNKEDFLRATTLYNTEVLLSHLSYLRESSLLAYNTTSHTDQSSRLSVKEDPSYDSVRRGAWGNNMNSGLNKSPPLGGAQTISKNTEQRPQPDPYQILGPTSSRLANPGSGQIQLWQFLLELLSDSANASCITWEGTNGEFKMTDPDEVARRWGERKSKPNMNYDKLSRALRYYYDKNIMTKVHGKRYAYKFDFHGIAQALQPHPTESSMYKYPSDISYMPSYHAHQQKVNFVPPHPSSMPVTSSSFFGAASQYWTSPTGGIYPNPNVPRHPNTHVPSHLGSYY
# How it was run: (§1)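 Binding signal is defined as a hexamer's read frequency for one factor over its frequency for the tag-only sample. To obtain reads, GST-fused human transcription factors were expressed in yeast, captured on glutathione beads, barcoded with DNA and pooled with that sample. Pools met 200 nmole of a 16-mer random double-stranded DNA library in Tris/NaCl/DTT/glycerol buffer for 30 min at room temperature before washing, 0.1% formaldehyde crosslinking, proximity ligation (BsaI/T4 ligase, 1 h, 37 °C), PCR and Illumina NextSeq500 sequencing.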
# [2] = molecular target: T2, ELK1 (Homo sapiens, UniProt P19419 1-428); conditions: protein: recombinant; tags: N-terminal GST; dsDNA, one strand shown
# T2 sequence: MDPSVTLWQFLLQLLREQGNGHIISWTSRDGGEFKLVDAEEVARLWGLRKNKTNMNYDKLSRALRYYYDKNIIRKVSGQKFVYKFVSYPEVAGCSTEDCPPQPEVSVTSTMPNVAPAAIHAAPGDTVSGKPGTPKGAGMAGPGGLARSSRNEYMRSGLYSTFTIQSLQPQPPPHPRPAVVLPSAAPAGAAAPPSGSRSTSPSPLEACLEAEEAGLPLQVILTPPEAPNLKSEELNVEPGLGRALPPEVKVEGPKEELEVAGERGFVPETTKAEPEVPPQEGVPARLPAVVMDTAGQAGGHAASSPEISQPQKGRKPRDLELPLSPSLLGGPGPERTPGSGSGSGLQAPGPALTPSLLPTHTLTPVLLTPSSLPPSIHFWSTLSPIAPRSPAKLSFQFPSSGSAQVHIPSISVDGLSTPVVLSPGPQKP
# How it was run: as §1
# [3] = molecular target: T3, GABPA (Homo sapiens, UniProt Q06546 1-454); conditions: protein: recombinant; tags: N-terminal GST; dsDNA, one strand shown
# T3 sequence: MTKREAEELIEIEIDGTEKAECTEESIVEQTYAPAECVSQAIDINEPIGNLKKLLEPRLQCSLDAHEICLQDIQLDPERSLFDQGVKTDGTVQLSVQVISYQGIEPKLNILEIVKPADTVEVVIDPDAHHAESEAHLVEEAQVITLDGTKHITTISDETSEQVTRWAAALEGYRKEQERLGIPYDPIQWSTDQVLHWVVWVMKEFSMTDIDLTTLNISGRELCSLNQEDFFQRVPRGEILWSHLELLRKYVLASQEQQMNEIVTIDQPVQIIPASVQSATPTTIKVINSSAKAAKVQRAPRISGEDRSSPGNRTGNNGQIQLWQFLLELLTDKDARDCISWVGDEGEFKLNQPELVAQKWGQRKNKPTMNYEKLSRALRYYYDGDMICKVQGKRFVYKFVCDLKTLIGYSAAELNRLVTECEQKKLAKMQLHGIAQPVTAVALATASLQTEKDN
# How it was run: as §1
# [4] = molecular target: T4, ERG (Homo sapiens, UniProt P11308 1-479); conditions: protein: recombinant; tags: N-terminal GST; dsDNA, one strand shown
# T4 sequence: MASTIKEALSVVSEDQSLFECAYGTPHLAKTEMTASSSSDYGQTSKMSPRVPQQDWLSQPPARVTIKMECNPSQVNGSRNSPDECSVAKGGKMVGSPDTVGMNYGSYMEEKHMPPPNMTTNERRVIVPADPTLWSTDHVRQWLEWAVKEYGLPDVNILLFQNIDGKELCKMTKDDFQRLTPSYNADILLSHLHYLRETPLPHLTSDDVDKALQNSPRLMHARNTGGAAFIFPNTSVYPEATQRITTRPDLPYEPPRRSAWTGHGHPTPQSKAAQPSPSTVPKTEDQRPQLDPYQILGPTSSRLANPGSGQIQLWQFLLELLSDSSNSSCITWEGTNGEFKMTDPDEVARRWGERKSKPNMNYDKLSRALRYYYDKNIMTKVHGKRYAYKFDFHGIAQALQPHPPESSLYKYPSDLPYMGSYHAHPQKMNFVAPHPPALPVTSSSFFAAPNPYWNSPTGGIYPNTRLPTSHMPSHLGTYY
# How it was run: as §1
# [5] = molecular target: ELF1 (Homo sapiens, UniProt P32519 1-619); conditions: protein: recombinant; tags: N-terminal GST; dsDNA, one strand shown
# How it was run: as §1
# [6] = molecular target: T5, EHF (Homo sapiens, UniProt Q9NZC4 1-300); conditions: protein: recombinant; tags: N-terminal GST; dsDNA, one strand shown
# T5 sequence: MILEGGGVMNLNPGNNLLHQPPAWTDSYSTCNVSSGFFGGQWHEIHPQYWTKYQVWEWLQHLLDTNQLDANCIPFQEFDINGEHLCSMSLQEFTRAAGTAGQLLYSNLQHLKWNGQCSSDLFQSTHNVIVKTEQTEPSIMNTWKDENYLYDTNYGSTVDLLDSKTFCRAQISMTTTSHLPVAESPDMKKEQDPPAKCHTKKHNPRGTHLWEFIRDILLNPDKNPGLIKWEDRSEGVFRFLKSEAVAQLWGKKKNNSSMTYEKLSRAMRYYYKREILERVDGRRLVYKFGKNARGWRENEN
# How it was run: as §1
# [7] = molecular target: SPI1 (Homo sapiens, UniProt P17947 1-270); conditions: protein: recombinant; tags: N-terminal GST; dsDNA, one strand shown
# How it was run: as §1
# [8] = molecular target: SPIB (Homo sapiens, UniProt Q01892 1-262); conditions: protein: recombinant; tags: N-terminal GST; dsDNA, one strand shown
# How it was run: as §1
# [9] = molecular target: T6, ELK3 (Homo sapiens, UniProt P41970 1-407); conditions: protein: recombinant; tags: N-terminal GST; dsDNA, one strand shown
# T6 sequence: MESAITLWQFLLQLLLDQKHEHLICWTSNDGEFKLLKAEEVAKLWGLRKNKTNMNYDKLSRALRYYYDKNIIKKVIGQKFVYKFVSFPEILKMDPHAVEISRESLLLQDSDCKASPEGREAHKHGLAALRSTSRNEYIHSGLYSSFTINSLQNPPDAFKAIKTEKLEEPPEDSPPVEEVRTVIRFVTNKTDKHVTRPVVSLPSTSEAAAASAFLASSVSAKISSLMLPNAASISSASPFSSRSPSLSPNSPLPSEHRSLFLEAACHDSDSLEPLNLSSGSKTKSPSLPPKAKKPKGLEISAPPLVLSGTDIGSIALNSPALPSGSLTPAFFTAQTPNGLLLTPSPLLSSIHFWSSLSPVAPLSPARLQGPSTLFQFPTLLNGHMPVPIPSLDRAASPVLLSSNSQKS
# How it was run: as §1
# [10] = molecular target: T7, FEV (Homo sapiens, UniProt Q99581 1-238); conditions: protein: recombinant; tags: N-terminal GST; dsDNA, one strand shown
# T7 sequence: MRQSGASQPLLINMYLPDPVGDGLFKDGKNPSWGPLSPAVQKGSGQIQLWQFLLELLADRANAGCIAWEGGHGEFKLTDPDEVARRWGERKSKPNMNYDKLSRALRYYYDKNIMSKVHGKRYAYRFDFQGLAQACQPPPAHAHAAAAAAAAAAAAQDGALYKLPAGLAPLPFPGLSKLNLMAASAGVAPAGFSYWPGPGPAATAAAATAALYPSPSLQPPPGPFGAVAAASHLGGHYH
# How it was run: as §1
# [11] = molecular target: ETV5 (Homo sapiens, UniProt P41161 1-510); conditions: protein: recombinant; tags: N-terminal GST; dsDNA, one strand shown
# How it was run: as §1
# [12] = molecular target: HSF1 (Homo sapiens, UniProt Q00613 1-529); conditions: protein: recombinant; tags: N-terminal GST; chain copies: 3; dsDNA, one strand shown
# How it was run: as §1
# [13] = molecular target: T8, SPIC (Homo sapiens, UniProt Q8N5J4 1-248); conditions: protein: recombinant; tags: N-terminal GST; dsDNA, one strand shown
# T8 sequence: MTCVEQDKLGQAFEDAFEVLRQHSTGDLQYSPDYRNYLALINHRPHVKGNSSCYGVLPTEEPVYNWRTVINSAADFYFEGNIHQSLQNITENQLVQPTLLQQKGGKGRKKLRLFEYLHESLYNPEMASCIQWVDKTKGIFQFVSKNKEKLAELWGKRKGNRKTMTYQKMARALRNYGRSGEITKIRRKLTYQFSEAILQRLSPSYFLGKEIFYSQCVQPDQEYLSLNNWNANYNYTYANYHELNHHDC
# How it was run: as §1
# [14] = molecular target: ELF4 (Homo sapiens, UniProt Q99607 1-663); conditions: protein: recombinant; tags: N-terminal GST; dsDNA, one strand shown
# How it was run: as §1
# [15] = molecular target: T9, ELK4 (Homo sapiens, UniProt P28324-2 1-405); conditions: protein: recombinant; tags: N-terminal GST; dsDNA, one strand shown
# T9 sequence: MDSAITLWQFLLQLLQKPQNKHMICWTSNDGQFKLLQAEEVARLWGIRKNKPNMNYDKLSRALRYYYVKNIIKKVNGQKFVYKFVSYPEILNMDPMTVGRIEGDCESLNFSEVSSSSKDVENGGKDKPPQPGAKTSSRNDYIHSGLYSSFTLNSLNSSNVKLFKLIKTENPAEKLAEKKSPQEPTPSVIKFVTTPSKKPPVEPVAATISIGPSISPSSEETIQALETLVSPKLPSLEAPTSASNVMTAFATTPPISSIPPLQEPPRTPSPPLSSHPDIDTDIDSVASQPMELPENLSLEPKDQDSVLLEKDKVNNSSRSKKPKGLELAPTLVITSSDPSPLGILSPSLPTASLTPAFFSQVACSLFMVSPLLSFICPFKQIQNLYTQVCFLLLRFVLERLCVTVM
# How it was run: as §1
# [16] = molecular target: T10, ETV2 (Homo sapiens, UniProt O00321 1-342); conditions: protein: recombinant; tags: N-terminal GST; dsDNA, one strand shown
# T10 sequence: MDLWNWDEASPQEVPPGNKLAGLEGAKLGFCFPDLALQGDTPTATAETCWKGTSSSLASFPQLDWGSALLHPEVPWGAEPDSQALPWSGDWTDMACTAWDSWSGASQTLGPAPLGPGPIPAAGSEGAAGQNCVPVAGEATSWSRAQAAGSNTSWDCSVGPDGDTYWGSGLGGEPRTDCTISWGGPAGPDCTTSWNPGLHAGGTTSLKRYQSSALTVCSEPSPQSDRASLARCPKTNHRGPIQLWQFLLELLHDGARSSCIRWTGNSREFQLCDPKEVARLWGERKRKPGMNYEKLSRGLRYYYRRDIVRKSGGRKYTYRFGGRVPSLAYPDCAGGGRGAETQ
# How it was run: as §1
# [17] = molecular target: T11, ELF3 (Homo sapiens, UniProt P78545 1-371); conditions: protein: recombinant; tags: N-terminal GST; dsDNA, one strand shown
# T11 sequence: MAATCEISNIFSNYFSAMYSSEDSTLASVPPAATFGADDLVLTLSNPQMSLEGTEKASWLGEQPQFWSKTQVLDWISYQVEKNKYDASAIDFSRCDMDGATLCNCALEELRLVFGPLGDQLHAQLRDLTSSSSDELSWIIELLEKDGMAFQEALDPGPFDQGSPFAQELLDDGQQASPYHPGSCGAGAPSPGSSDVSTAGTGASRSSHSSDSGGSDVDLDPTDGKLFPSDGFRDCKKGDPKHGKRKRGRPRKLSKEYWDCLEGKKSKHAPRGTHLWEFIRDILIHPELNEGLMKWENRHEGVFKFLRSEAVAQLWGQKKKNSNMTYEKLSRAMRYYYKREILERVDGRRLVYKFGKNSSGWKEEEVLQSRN
# How it was run: as §1
# [18] = molecular target: CRX (Homo sapiens, UniProt O43186 1-299); conditions: protein: recombinant; tags: N-terminal GST; dsDNA, one strand shown
# How it was run: as §1
# [19] = molecular target: ETV1 (Homo sapiens, UniProt P50549 1-477); conditions: protein: recombinant; tags: N-terminal GST; dsDNA, one strand shown
# How it was run: as §1
# ETV1, sequence (P50549 whole entry): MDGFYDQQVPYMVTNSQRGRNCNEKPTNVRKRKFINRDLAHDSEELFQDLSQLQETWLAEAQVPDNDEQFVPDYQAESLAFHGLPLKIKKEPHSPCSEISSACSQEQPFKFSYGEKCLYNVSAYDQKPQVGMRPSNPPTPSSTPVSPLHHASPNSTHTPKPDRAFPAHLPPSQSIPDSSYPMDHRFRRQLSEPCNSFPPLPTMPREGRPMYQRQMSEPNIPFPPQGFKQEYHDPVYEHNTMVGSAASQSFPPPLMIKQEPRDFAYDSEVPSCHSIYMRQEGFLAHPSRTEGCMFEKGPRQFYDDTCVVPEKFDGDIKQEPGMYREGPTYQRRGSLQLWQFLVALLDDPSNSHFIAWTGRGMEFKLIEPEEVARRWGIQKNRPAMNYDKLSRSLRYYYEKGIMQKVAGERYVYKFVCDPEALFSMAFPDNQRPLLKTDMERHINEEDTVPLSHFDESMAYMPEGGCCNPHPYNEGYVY
# SPIB, sequence (Q01892 whole entry): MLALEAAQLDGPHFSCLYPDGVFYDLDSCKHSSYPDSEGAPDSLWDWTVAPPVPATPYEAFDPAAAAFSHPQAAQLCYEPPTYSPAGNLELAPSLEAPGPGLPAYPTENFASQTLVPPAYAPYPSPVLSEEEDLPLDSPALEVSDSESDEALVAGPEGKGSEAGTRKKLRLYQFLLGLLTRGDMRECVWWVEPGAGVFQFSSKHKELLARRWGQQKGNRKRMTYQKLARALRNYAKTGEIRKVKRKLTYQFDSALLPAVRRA
# HSF1, sequence (Q00613 whole entry): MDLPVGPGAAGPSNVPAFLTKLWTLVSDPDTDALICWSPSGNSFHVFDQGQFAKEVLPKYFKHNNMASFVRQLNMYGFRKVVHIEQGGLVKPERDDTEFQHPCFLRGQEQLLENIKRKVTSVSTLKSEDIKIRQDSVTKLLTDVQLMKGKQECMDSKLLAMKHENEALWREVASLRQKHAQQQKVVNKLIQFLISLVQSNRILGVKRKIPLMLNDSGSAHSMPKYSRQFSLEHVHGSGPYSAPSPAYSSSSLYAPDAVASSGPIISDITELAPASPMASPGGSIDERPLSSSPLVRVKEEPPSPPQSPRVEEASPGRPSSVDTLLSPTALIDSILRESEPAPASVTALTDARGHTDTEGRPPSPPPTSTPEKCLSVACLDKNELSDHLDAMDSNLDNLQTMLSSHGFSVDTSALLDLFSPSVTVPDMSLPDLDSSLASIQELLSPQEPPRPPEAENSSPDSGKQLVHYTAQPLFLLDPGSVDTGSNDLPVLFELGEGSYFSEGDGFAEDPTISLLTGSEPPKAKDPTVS
# ELF4, sequence (Q99607 whole entry): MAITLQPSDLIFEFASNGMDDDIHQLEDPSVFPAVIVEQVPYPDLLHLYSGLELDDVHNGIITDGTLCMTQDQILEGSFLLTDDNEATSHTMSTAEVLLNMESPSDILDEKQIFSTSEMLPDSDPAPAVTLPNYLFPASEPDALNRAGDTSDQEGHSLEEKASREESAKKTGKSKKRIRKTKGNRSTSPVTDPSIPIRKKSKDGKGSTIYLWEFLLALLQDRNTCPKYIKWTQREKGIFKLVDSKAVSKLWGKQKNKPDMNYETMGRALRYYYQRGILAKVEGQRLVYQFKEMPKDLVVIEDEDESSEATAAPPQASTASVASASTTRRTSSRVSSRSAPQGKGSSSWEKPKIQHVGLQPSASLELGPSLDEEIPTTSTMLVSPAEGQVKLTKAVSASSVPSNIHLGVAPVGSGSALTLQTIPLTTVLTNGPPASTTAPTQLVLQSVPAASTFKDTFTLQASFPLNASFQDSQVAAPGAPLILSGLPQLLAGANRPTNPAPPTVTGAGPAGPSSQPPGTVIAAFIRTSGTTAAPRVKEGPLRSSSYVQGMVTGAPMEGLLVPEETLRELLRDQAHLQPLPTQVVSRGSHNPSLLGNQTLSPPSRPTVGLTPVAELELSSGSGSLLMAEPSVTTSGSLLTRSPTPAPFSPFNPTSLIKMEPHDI
# CRX, sequence (O43186 whole entry): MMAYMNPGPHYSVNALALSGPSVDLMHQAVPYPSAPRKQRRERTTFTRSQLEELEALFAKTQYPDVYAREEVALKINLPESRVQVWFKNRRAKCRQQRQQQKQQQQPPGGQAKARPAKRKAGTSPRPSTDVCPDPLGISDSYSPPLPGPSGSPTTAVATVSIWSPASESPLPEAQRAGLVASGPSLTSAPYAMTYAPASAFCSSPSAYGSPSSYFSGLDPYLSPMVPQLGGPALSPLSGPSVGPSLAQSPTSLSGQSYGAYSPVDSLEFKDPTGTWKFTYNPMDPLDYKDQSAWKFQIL
# ETV5, sequence (P41161 whole entry): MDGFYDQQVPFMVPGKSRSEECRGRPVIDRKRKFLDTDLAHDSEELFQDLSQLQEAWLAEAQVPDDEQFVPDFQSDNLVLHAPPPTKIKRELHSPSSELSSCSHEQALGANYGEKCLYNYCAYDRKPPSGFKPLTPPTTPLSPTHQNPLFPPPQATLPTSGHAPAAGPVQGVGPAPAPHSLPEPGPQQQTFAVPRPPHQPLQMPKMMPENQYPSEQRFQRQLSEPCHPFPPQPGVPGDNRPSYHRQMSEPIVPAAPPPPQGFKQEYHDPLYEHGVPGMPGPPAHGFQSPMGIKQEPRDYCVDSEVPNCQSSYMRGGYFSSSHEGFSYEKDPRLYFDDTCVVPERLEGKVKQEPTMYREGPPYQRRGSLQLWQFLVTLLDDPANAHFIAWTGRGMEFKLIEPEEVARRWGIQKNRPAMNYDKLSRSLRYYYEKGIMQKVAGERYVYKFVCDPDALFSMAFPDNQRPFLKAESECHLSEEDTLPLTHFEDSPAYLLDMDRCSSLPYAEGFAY
# ELF1, sequence (P32519 whole entry): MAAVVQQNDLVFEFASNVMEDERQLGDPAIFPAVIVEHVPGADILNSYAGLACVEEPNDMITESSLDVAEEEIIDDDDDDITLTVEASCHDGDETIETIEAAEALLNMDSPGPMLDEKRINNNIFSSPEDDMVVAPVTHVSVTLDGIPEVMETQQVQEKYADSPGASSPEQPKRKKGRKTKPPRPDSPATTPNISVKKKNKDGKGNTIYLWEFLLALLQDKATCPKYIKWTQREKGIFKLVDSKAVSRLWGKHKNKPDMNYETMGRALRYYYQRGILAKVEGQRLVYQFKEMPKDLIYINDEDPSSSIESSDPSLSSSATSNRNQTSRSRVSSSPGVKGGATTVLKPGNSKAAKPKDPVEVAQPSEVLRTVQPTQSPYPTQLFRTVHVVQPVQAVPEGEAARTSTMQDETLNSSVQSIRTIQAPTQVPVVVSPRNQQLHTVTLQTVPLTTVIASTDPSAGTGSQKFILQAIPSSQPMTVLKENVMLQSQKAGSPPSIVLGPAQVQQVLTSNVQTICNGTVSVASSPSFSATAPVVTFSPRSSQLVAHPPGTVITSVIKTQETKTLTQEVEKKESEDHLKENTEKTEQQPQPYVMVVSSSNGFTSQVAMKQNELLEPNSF
sequence,measurement,setting,value
ACTCGT,binding signal,[1],"1.19 fold enrichment (6-mer frequency, TF over GST control)"
same,binding signal,[2],"1.37 fold enrichment (6-mer frequency, TF over GST control)"
same,binding signal,[3],"1.26 fold enrichment (6-mer frequency, TF over GST control)"
same,binding signal,[4],"1.19 fold enrichment (6-mer frequency, TF over GST control)"
same,binding signal,[5],"1.25 fold enrichment (6-mer frequency, TF over GST control)"
same,binding signal,[6],"1.26 fold enrichment (6-mer frequency, TF over GST control)"
same,binding signal,[7],"1.17 fold enrichment (6-mer frequency, TF over GST control)"
same,binding signal,[8],"1.26 fold enrichment (6-mer frequency, TF over GST control)"
same,binding signal,[9],"1.19 fold enrichment (6-mer frequency, TF over GST control)"
same,binding signal,[10],"1.2 fold enrichment (6-mer frequency, TF over GST control)"
same,binding signal,[11],"1.22 fold enrichment (6-mer frequency, TF over GST control)"
same,binding signal,[12],"1.14 fold enrichment (6-mer frequency, TF over GST control)"
same,binding signal,[13],"1.16 fold enrichment (6-mer frequency, TF over GST control)"
same,binding signal,[14],"1.3 fold enrichment (6-mer frequency, TF over GST control)"
same,binding signal,[15],"1.28 fold enrichment (6-mer frequency, TF over GST control)"
same,binding signal,[16],"1.21 fold enrichment (6-mer frequency, TF over GST control)"
same,binding signal,[17],"1.25 fold enrichment (6-mer frequency, TF over GST control)"
same,binding signal,[18],"1.08 fold enrichment (6-mer frequency, TF over GST control)"
same,binding signal,[19],"1.13 fold enrichment (6-mer frequency, TF over GST control)"
